In PubChem BioAssay AID540259 (Broad Institute, 2011):
Potency and affinity values are given separately. Activity calls are given as the source filed them.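 Rule for the calls: active = cell killing, meaning signal decrease, with fitted half-maximal dose at or below ten times the top valid tested dose; inconclusive = poor fit, or flat curve with 30 to 70% signal loss; inactive = the rest.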

Assay: ATP-based viability loss in HeLa cells – cell-based, CellTiter-Glo luminescence, cherry-pick samples, cytotoxicity control for MITF activator project, dose response (AID 540259)
Conditions: 24 h; series mostly up to 35 µM

SMILES	outcome
c1cnc2nc(-c3ccc4c(c3)OCO4)cn2c1	inactive
COc1ccc(Oc2nnc(C)c3ccccc23)cc1	inactive
O=c1nc(/C=C/c2ccc(O)c(O)c2)oc2ccccc12	inactive
O=C(Cc1ccccn1)c1ccc(Cl)cc1	inactive
Nc1nc2ccccc2cc1-c1cccs1	inactive
Nc1c(C(=O)C2CC2)sc2nc3c(cc12)CCC3	inactive
CCCCSc1nsc(NC(C)=O)n1	inactive
COc1ccc2ccccc2c1/C=N/Nc1cccc(C(=O)O)c1	inactive
COc1ccc(-c2cn(CC3CCCCC3)nn2)cc1	inactive
O=Cc1ccc(OCc2ccc3ccccc3c2)cc1	inactive
FC(F)(F)c1ccnc(Oc2ccc(C3=NCCS3)cc2)c1	inactive
Cc1ccc(C(=O)Cn2nnc3ccccc32)cc1C	inactive
COc1cc(/C=C/c2nc3ccccc3c(=O)[nH]2)ccc1OC(F)F	inactive
Cc1ccn2cc(C(=O)Nc3nnc(C)s3)nc2c1	inactive
O=C(CCCc1ccccc1)c1ccccc1	inactive
Cc1cc(NC(=O)c2ccc(Cl)cc2)no1	inactive
CC(NC(=O)c1cc(COc2ccccc2)on1)c1nccs1 (configuration not stated)	inactive
CC(C)C(=O)Nc1cccc(C(=O)Nc2nnc(C(C)C)s2)c1	inactive
COc1ccc(C(=O)NCCn2ccc3ccccc32)cc1	inactive

SMILES	outcome
c1cncc(-c2nc3ccccc3s2)c1	inactive
O=C(c1nnc(-c2ccc(Cl)cc2)o1)C1CCCC1	inactive
Nc1ccc(-c2nnc(-c3ccc(N)cc3)o2)cc1	inactive
COc1ccc(-c2ccc3oc(-c4ccsc4)cc(=O)c3c2)cn1	inactive
CC1CCC(NC(=O)c2cc3c(s2)CCCC3)CC1 (configuration not stated)	inactive
Cc1ccc(O)c(-n2nc3ccccc3n2)c1	inactive
O=C(c1noc2c1CCCC2)N1CCc2ccccc2C1	inactive
O=c1[nH]c(Cc2cccs2)nc2scc(-c3ccc(Cl)cc3)c12	inactive
CSCC[C@H](NC(=O)[C@@H]1Cc2ccccc2CN1)C(=O)NC[C@H]1CC[C@H](C(=O)O)CC1	inactive
Brc1ccc(OCc2cn3ccccc3n2)cc1	inactive
Cc1ccc(CSc2ccc(-c3cccs3)nn2)cc1	inactive
Cc1ccsc1C(=O)OCc1nnc(-c2ccccc2)o1	inactive
Cc1ccc(NC(=O)CCCc2ccccc2)nc1	inactive
FC(F)(F)c1cnc(-c2cnc(-c3cccnc3)nc2)c(Cl)c1	inactive
O=c1c2ccccc2oc2cc(NCCCn3ccnc3)ccc12	inactive
Cc1ccccc1-c1nc2cc(Cl)ccc2o1	inactive
COc1ccc(NC(=O)n2ncc3cc(Cl)ccc32)cc1OC	inactive
Cc1ccc(NC(=O)CC(=O)c2ccccc2)cc1C	inactive
